A selection: hits, their analogues and other compounds. The true share with any hit is near 1.6%.
PERK inh – block of dimerizer-induced PERK translation repression, primary screen, PERK inhibitor project, CHO PERK-DD cells, SEAP luminescence, HTS. inhibition, % at 5.6 µM. 220,000 compounds, 0.17% hits. Eukaryotic translation initiation factor 2-alpha kinase 3 (Homo sapiens), Q9NZJ5. CHO PERK-DD fusion, SEAP luminescence translation reporter;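 active = inhibition above the mean inhibition of all tested compounds plus 3 SD, set separately per screening campaign, cut at about 2.9% in these data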;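 also: PERK kinase domain activated by AP20187 dimerizer at 100 nM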
Target sequence (Q9NZJ5 whole entry, looked up, the tested form may be a part): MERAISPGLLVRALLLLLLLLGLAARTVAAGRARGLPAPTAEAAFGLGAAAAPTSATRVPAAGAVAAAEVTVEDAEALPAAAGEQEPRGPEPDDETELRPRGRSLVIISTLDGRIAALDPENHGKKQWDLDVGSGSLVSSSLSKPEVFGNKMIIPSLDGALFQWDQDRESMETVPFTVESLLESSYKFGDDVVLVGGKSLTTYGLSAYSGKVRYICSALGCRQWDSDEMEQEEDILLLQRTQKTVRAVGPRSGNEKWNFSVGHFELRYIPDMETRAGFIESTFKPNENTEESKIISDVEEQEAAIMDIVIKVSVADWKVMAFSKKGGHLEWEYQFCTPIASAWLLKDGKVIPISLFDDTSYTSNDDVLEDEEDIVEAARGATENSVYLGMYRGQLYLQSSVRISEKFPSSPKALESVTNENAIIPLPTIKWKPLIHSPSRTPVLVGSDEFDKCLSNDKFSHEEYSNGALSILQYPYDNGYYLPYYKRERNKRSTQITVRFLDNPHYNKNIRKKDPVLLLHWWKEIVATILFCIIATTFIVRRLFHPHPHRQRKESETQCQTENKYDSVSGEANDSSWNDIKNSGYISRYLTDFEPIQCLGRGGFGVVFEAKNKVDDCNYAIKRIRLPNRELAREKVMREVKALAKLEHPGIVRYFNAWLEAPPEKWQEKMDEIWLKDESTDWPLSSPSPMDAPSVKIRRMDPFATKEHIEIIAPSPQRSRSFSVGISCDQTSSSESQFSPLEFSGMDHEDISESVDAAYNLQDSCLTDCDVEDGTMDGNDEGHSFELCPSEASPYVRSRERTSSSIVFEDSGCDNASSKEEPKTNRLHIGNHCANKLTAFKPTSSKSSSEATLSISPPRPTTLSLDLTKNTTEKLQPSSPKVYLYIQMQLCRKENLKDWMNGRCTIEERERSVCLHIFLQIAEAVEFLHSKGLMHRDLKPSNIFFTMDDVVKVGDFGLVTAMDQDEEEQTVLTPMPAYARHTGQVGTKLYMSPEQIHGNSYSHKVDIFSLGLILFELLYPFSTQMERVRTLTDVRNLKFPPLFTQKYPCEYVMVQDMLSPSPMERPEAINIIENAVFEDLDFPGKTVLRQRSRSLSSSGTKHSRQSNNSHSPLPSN
NALP3 yeast inh – NALP3 inflammasome inhibitors in reconstituted yeast, primary screen, luminescence, uHTS; inhibition, % at 10 µM; Yeast reconstituted NLRP3/ASC/caspase-1, beta-gal luminescence, 24 h; AID 2825, 2010; 330,000 compounds, 0.39% hits;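 active = inhibition of 50% or more; inactive = inhibition below 50%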
CR mimetic SO – reduction of superoxide in aged yeast, primary screen, HTS. 330,000 compounds, 0.18% hits. S. cerevisiae aged cells, superoxide DHE fluorescence; hits give low values. superoxide response (% of plate mean), % at 10 µM. AID 2690, 2010;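 active = superoxide response under a set limit, about three screen SD below normal, cut at about 65% in these data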;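 also: yeast aged for seven days with compound at 30 °C before DHE staining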
V-ATPase pHluor – regulators of yeast V-ATPase proton pumping, primary screen, pHLuorin cytosolic pH fluorescence. S. cerevisiae. response, % at 10 µM. 350,000 compounds, 0.37% hits; in the data active = response mostly above about 7.3%, no sharp cut-off; inactive = mostly below about 5.4%; also: actives read high
Rce1 inh – yeast Rce1p protease inhibitors, primary screen, biochemical, fluorescence, cell-free homogeneous; CAAX prenyl protease 2 (Saccharomyces cerevisiae (strain ATCC 204508 / S288c)), Q03530; yeast membranes, quenched prenylated peptide cleavage fluorescence; calls only; 290,000 compounds, 0.27% hits;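 active = fall in fluorescence gain of 50% or more versus controls, with final raw signal at or below 3038400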
NALP1 yeast inh – NALP1 inflammasome inhibitors in reconstituted yeast, colorimetric, S. cerevisiae, triplicate retest; S. cerevisiae NALP1/ASC/caspase-1 growth, X-gal OD620, 72 h; inhibition, % at 10 µM; 280,000 compounds, 0.61% hits; AID 2071, 2009; in the data active = inhibition mostly above about 24%, no sharp cut-off; inactive = mostly below about 32%
V-ATPase pH SP – yeast V-ATPase proton pumping modulators, confirmation, S. cerevisiae, pH-sensitive GFP, second cherry-pick. 980 compounds, 2% hits. response, % at 10 µM. S. cerevisiae pHLuorin cytosolic pH, V-ATPase proton transport. shares compounds with V-ATPase pHluor; in the data active = response above about 24%
Numbers stand for hits; - = inactive; ? = inconclusive; . = not tested or not shown.

SMILES	PERK inh	NALP3 yeast inh	CR mimetic SO	V-ATPase pHluor	Rce1 inh	NALP1 yeast inh	V-ATPase pH SP
COc1cc(-c2cc(=O)c3ccccc3o2)ccc1O	-	-	-	7.7	-	-	-
O=C(N/C(=C\c1ccc(Br)cc1)C(=O)N1CCOCC1)c1ccco1	.	-	-	14	-	-	-
COc1ccc(NC(=O)CN2C(=O)NC(C)(Cc3ccc(OC)c(OC)c3)C2=O)cc1 (stereo unspecified)	.	.	.	-	.	.	.
COc1cccc(NC(=O)CN(C)S(=O)(=O)c2ccc3c(c2)NC(=O)CS3)c1	.	-	-	-	-	-	-
CC(C)(C)Cc1c(-c2ccc(Br)cc2)nc2ccc(Br)cn12	.	.	.	-	.	.	.
O=C(CSC(=O)c1ccccc1)Nc1ccccc1F	.	-	-	-	.	.	.
Cc1cn([C@H]2C[C@H](O)[C@@H](CNCc3cccc(OC4CCCC4)c3)O2)c(=O)[nH]c1=O	.	.	.	-	.	.	.
CCOC(=O)c1c(C)c(C(=O)NCc2cccs2)c(C)n1CC	-	-	-	-	-	-	.
CC(C)CC(NC(=O)C1CCC(C)CC1)C(=O)NCCN1CCOCC1 (stereo unspecified)	.	-	-	-	-	-	.
CSc1ccc(/C=C/C(=O)OCC(=O)NC2CCCCCC2)cc1	.	.	.	-	.	.	.
CCCc1cc(CN(C)C(=O)c2ccc(OC3CCN(C(C)=O)CC3)c(OC)c2)[nH]n1	.	.	.	-	.	.	.
COc1ccc(-c2ccc(CN3C(C(C)C)C(=O)N(Cc4cn(CCC5OCCO5)nn4)CCS3(=O)=O)cc2)cc1 (stereo unspecified)	.	.	.	-	.	.	.
Cc1c(C#N)c2n(c1C)CCCC(=O)N2	.	.	.	-	.	.	.
O=C1C(C=NC2CC2)=C(O)c2ccccc21	-	-	-	9.8	-	-	-
Cc1c(C)c2cc(Cl)c(OCC(=O)NCCCN3CCCC3=O)cc2oc1=O	.	.	.	11	.	.	-
CCOc1cc(/C=C/C(=O)c2ccc3c(c2)OCCO3)ccc1OCC(=O)N(C)C	.	-	-	15	-	-	-
O=C(OCC(=O)N1CCN(S(=O)(=O)c2ccccc2)CC1)C1CCC1	.	-	-	-	.	.	.
O=C1C2C3C=CC(CC3)C2C(=O)N1/N=C/c1c(O)ccc2ccccc12 (stereo unspecified)	-	-	-	7.5	-	-	-
Cc1cc(=O)cc(C)n1-c1ccc(Cl)cc1	-	-	-	-	-	-	-
CCSc1oc(-c2ccccc2)nc1S(=O)(=O)c1ccccc1	-	-	-	-	-	-	.
CC(c1ccco1)N(C(=O)C12CC3(C)CC(C)(CC(C)(C3)C1)C2)c1ccccn1 (stereo unspecified)	-	-	-	13	.	-	-
CC(=O)COc1ccc2c3c(c(=O)oc2c1)CCCC3	-	-	-	-	-	-	.
N#CC(=C1CCCC1)c1nc(-c2ccccc2)cs1	-	-	-	9.7	-	-	-
CCc1ccc(/C=N/N2CCN(c3ccccn3)CC2)cc1	-	-	-	-	-	-	.
CCn1cc(CN2CCCC(CO)(Cc3cccc(Cl)c3)C2)cn1 (stereo unspecified)	-	-	-	13	-	-	-
SMILES	PERK inh	NALP3 yeast inh	CR mimetic SO	V-ATPase pHluor	Rce1 inh	NALP1 yeast inh	V-ATPase pH SP
COc1ccc(CCN2C(=O)C3C4CC(C5C(C(N)=O)=NOC45)C3C2=O)cc1OC (stereo unspecified)	-	-	-	15	-	-	-
O=C(Cn1ncc2c1-c1ccccc1OC2)Nc1ccc(S(=O)(=O)N2CCCCC2)cc1	-	-	-	12	.	-	-
Cc1cc(=O)c(C(=O)O)nn1-c1ccc(Cl)cc1	-	-	-	-	-	.	-
CCOc1ccc(N/C(SC)=C(/C#N)C(N)=O)cc1	-	-	-	-	-	-	.
CC(C)CC1C(=O)N(Cc2cn(CCC3OCCCO3)nn2)CCS(=O)(=O)N1Cc1ccc(-c2ccncc2)cc1 (stereo unspecified)	.	.	.	-	.	.	.
O=C(C[n+]1cccc2ccccc21)c1ccccc1	-	-	-	-	-	-	.
CC(=O)NCc1ccc(-c2nc3ccccc3s2)cc1	-	-	-	-	-	-	.
CC(C)CCC[C@@H](C)[C@H]1CC[C@H]2[C@@H]3C(=O)C=C4C[C@@H](O)CC[C@]4(C)[C@H]3CC[C@]12C	.	-	-	-	-	.	.
Cc1cccc(C(=O)N(c2ccccn2)C(C)c2ccco2)c1 (stereo unspecified)	-	-	-	-	-	-	.
CC(C)N(C(=O)CSc1nnnn1C1CCCC1)C(C)C	-	-	-	8.1	-	-	-
O=C(Nc1ccccc1[N+](=O)[O-])OCC=Cc1ccccc1	.	.	.	-	.	.	.
Cc1ncsc1CCOC(=O)c1ccc([N+](=O)[O-])cc1	-	-	-	45	-	-	-
Cc1c(Br)c([N+](=O)[O-])nn1CC(=O)N1CCc2ccccc21	-	-	-	-	-	-	.
O=C(CCC1CCN(C(=O)CC2=CCCCC2)CC1)NCc1ccc(F)cc1	.	.	.	7.1	.	.	-
COc1ccccc1-c1c(C)oc2c(CN3CCOCC3)c(O)ccc2c1=O	.	-	-	-	?	-	.
C/C(CC(=O)Nc1ccccn1)=N\NC(=O)c1cnccn1	-	-	-	16	-	-	-
COc1ccc(NC(=O)CN(C)S(=O)(=O)c2ccc3c(c2)NC(=O)CS3)cc1	.	-	-	-	-	-	.
COc1cc(OC)cc(C(=O)/C=C2\Sc3ccccc3N2C)c1	-	-	-	-	-	-	.
CCCCCCCCCCCCCCCC(=O)Nc1ccn(C2OC(CO)C(O)C2O)c(=O)n1 (stereo unspecified)	.	.	.	-	.	.	.
CCC1(CC)SCCNC1=O	.	.	.	-	.	.	.
COc1ccccc1S(=O)(=O)N(C)C[C@H]1OCc2cnnn2CCCC(=O)N([C@@H](C)CO)C[C@@H]1C	.	.	.	-	.	.	.
Cn1c(N)c(C(=O)c2ccc(F)cc2F)c(=O)n(C)c1=O	-	-	-	8.4	-	-	-
Cc1ccc(S(=O)(=O)NCc2ccccc2)cc1C(=O)N1CCN(S(=O)(=O)c2ccccc2F)CC1	.	.	.	-	.	.	.
COc1cc(NC(=S)NC(=O)c2ccccc2F)ccc1NC(=O)c1ccco1	-	-	-	54	-	-	-
Cc1ccc(NC(=O)CCC(=O)NNC(=O)c2ccccc2Cl)c(C)c1	-	-	-	13	-	-	-
O=C(Nc1ccccc1N1CCOCC1)c1ccc([N+](=O)[O-])o1	.	-	-	25	-	-	90
Cc1ccccc1OCC(=O)NNC(=O)Cc1ccc(S(=O)(=O)N2CCOCC2)s1	.	-	-	18	-	.	-
C/C(CC1CC(C)OC1=O)=N\NC(N)=S (stereo unspecified)	-	-	-	-	-	-	.
